Numbering of substitutions follows the chain as printed.
Assays:
Test in all cases: protein-binding microarray (PBM); PBM: ~300 nM protein, 6 mM HEPES pH 7.8, 80 mM KCl, 0.5 mM EDTA, 0.5 mM EGTA, 6% glycerol, 35 ng/ul poly-dIdC, 1% milk, 1 h, room temperature; Ap Aiptasia and Nv Nematostella (sea anemones) / Co Capsaspora / Aq Amphimedon (sponge) / Dm Drosophila / Hu human; RHD is the Rel homology domain; high values mean tight binding
Conditions in all cases: dsDNA, one strand shown
GST-Ap-NF-kB RHD = molecular target: T1, GST-Ap-NF-kB RHD (Exaiptasia pallida (Aiptasia), UniProt A0A913YAJ5 2-422)
T1 sequence: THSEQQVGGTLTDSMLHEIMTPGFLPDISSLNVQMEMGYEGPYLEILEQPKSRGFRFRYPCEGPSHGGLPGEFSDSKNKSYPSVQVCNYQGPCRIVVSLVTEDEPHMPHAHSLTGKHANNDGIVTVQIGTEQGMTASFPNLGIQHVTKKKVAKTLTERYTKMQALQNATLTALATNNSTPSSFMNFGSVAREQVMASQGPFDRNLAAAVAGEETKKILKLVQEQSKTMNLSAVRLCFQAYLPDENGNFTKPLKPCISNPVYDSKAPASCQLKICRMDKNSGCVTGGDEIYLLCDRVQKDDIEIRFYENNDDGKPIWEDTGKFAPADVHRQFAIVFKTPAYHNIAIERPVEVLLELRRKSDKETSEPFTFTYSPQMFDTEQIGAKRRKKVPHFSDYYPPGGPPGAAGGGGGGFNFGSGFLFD

GST-Co-NF-kB = molecular target: T2, GST-Co-NF-kB (Capsaspora owczarzaki, UniProt F1ARL5 200-546)
T2 sequence: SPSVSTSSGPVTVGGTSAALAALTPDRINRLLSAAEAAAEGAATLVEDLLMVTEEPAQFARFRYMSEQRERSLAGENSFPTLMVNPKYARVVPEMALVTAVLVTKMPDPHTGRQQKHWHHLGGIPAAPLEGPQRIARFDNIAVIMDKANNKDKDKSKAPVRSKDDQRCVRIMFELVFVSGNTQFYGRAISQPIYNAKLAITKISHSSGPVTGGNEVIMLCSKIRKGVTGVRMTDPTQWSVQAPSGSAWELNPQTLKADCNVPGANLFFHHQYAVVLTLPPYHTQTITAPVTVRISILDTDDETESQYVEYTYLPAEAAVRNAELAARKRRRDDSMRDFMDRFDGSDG

GST-Dm-Relish = molecular target: T3, GST-Dm-Relish (Drosophila melanogaster, UniProt Q94527 99-473)
T3 sequence: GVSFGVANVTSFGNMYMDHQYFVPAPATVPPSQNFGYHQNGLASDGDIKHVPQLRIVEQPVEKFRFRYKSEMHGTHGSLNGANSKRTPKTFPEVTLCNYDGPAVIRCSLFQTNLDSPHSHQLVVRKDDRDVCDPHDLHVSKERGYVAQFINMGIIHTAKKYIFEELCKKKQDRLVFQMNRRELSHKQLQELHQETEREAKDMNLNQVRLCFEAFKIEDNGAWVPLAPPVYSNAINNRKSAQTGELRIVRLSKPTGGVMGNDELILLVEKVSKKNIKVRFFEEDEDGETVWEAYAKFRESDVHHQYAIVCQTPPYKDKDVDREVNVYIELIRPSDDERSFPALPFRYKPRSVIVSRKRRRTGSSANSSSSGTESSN

GST-Aq-NF-kB = molecular target: T4, GST-Aq-NF-kB (Amphimedon queenslandica, UniProt A9Y5G7 2-389)
T4 sequence: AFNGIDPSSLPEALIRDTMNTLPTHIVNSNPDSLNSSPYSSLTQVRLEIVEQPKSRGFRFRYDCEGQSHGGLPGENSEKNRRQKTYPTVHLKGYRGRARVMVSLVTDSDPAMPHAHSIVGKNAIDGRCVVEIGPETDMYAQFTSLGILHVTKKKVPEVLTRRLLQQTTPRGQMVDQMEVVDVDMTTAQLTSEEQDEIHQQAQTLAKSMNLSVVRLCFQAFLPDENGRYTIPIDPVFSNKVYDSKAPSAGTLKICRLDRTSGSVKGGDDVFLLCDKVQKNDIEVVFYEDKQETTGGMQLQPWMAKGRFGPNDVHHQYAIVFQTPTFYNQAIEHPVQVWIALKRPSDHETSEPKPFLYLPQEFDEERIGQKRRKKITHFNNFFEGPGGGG

GST-Hu-p50 = GST-Hu-p50 (Homo sapiens, UniProt P19838 7-356)
Chain of GST-Hu-p50 (P19838 7-356): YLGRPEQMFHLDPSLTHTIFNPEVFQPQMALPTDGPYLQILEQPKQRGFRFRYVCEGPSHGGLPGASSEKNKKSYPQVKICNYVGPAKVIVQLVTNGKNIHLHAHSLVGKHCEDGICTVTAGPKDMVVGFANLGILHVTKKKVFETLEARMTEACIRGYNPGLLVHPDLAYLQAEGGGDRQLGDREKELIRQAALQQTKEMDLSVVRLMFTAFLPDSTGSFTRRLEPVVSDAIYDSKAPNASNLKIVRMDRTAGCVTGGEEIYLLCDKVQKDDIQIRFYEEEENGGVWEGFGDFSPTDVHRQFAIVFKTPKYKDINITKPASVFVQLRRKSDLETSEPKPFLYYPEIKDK

[1] = molecular target: T5, GST-Nv-NF-kB (Ser allele) (Nematostella vectensis, UniProt A7UNT2 2-411)
T5 sequence: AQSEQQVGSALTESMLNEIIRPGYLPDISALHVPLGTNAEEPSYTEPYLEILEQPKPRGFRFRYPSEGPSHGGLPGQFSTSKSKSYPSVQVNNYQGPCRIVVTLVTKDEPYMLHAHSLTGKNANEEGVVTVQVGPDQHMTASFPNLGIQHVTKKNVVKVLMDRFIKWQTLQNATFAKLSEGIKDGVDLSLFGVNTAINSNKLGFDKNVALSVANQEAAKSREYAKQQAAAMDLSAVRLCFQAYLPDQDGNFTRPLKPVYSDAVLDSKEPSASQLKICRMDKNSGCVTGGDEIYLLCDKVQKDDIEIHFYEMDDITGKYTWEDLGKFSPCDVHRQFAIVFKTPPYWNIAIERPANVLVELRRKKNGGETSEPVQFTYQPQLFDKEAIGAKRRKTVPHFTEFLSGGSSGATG

[2] = molecular target: T6, GST-Nv-NF-kB (Cys allele) (Nematostella vectensis, UniProt E5G601 2-411)
T6 sequence: T5 sequence with R21Q, S66C, N207S, Q215E, A217V, K225E, E268A, E399D

Row | Sequence | binding signal (GST-Ap-NF-kB RHD) [z-score] | binding signal (GST-Co-NF-kB) [z-score] | binding signal (GST-Dm-Relish) [z-score] | binding signal (GST-Aq-NF-kB) [z-score] | binding signal (GST-Hu-p50) [z-score] | binding signal [1] [z-score] | binding signal [2] [z-score]
1 | CCGATTAACATCAGACCCCCCCCTGATGTTAATCGGGTCTTGATTCGCTTGACGCTGCTG | 5.15 | 4.59 | 4.7 | 4.8 | 4.03 |  | 
2 | CCGATTAACATCAAGGTTTTTCCTGATGTTAATCGGGTCTTGATTCGCTTGACGCTGCTG |  |  | 3.17 | 2.97 | 1.61 | 1.62 | 
3 | CCGATTAACATCAAGGGCTTTCCTGATGTTAATCGGGTCTTGATTCGCTTGACGCTGCTG | 1.28 |  | 2.98 | 3.6 | 1.47 |  | 
4 | CCGATTAACATCAAAAACTTTCCTGATGTTAATCGGGTCTTGATTCGCTTGACGCTGCTG |  |  | 2.34 | 2.68 | 1.25 | 1.54 | 
5 | CCGATTAACATCAAAATTTGCCCTGATGTTAATCGGGTCTTGATTCGCTTGACGCTGCTG |  | 1.18 |  | 1.61 | 1.54 | 1.28 | 
6 | CCGATTAACATCAGGAAATTCCATGATGTTAATCGGGTCTTGATTCGCTTGACGCTGCTG |  |  | 1.68 | 3.91 | 1.1 |  | 1.06
7 | CCGATTAACATCAGGGAGTACACTGATGTTAATCGGGTCTTGATTCGCTTGACGCTGCTG | 1.96 | 1.03 | 1.58 | 1.84 | 1.1 |  | 
8 | CCGATTAACATCAGGTATTTTACTGATGTTAATCGGGTCTTGATTCGCTTGACGCTGCTG |  |  | 4.67 | 1.93 | 2 | 2.63 | 
9 | CCGATTAACATCATAATGGGAAATGATGTTAATCGGGTCTTGATTCGCTTGACGCTGCTG |  | 1.93 |  | 1.68 | 2.18 | 2.35 | 2.83
10 | CCGATTAACATCATTCCCGGAAATGATGTTAATCGGGTCTTGATTCGCTTGACGCTGCTG |  | 2.37 | 1.05 | 2.67 | 1.79 | 2.61 | 3.35
11 | CCGATTAACATCAAAGTGGGAAATGATGTTAATCGGGTCTTGATTCGCTTGACGCTGCTG |  | 2.54 |  | 1.64 | 2.09 | 2.91 | 3.3
12 | CCGATTAACATCAAAAAAGTCCGTGATGTTAATCGGGTCTTGATTCGCTTGACGCTGCTG |  |  | 4.7 | 3.69 | 1.4 |  | 1.12
13 | CCGATTAACATCAGGAAATAACCTGATGTTAATCGGGTCTTGATTCGCTTGACGCTGCTG |  |  | 3.31 | 4.91 | 5.04 | 3.75 | 3.04
14 | CCGATTAACATCAGGTAAATACCTGATGTTAATCGGGTCTTGATTCGCTTGACGCTGCTG |  |  | 4.77 | 4.2 | 2.11 | 3.12 | 2.06
15 | CCGATTAACATCAGTGGGAAACATGATGTTAATCGGGTCTTGATTCGCTTGACGCTGCTG |  | 3.12 |  | 2.03 | 1.25 | 1.79 | 1.93
16 | CCGATTAACATCAAGGAATTTTCTGATGTTAATCGGGTCTTGATTCGCTTGACGCTGCTG |  |  | 1.93 | 2.26 | 1.18 |  | 1.08
17 | CCGATTAACATCAGTTGGGAAAATGATGTTAATCGGGTCTTGATTCGCTTGACGCTGCTG |  | 2.64 |  | 1.77 | 2.33 | 4.31 | 3.62
18 | CCGATTAACATCAGGTTATTCCATGATGTTAATCGGGTCTTGATTCGCTTGACGCTGCTG |  |  | 2.41 | 1.85 | 3.32 | 2.28 | 
19 | CCGATTAACATCACCCCAAACGCTGATGTTAATCGGGTCTTGATTCGCTTGACGCTGCTG | 1.27 | 1.79 |  | 1.09 | 1.17 |  | 
20 | CCGATTAACATCAGGTGATCACCTGATGTTAATCGGGTCTTGATTCGCTTGACGCTGCTG |  |  | 2.86 | 1.32 | 1.9 | 2.18 | 
21 | CCGATTAACATCACCGGAAATTCTGATGTTAATCGGGTCTTGATTCGCTTGACGCTGCTG |  |  | 1.78 | 2.51 | 2.29 | 1.39 | 1.22
22 | CCGATTAACATCAAAATTTCCGGTGATGTTAATCGGGTCTTGATTCGCTTGACGCTGCTG |  |  | 1.67 | 3.05 | 2.46 | 1.02 | 
23 | CCGATTAACATCATTCCGGGAAATGATGTTAATCGGGTCTTGATTCGCTTGACGCTGCTG |  | 2.74 |  | 1.95 | 1.99 | 3.44 | 2.87

Reference: PMC5700166
